Source: PubChem BioAssay
ClpP mod: qHTS Assay for Activators of ClpP; ATP-dependent Clp protease proteolytic subunit (Bacillus subtilis (strain 168)), P80244; purified B. subtilis ClpP, FRET peptide cleavage, 20 min; Potency, µM (titrated, usually from 57.5 µM), for the others: at the top dose activity change, negative = active; 1.9% of 340,000 active; active = well fitted falling curve with a large enough effect; inconclusive = small, poorly fitted or top-dose-only effect; inactive = no such curve, though single readings can be large or run the other way; note: potency is the fitted concentration of half-maximal effect; the source files actives as falling curves though it sought activators and does not explain the sign; nearly all actives have a fitted effect of over 65% in size
Target sequence (P80244 whole entry, looked up): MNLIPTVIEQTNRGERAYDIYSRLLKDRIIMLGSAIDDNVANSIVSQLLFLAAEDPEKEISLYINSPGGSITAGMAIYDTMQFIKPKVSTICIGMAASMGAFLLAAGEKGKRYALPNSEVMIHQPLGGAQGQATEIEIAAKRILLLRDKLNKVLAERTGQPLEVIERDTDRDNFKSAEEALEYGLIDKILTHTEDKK
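FRET quenching reversal measured ClpP activation: 10 microg/mL B. subtilis ClpP at pH 8 with the FRET-FV decapeptide, read at 430 nm after 320 nm excitation. The 20-min minus 0-min signal was scaled between DMSO/no-enzyme wells and ADEP (5.8 microM final).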
DT40 TDP1 no CPT: qHTS for Inhibitors of human tyrosyl-DNA phosphodiesterase 1 (TDP1): qHTS in cells in absence of CPT; DT40 Tdp1-/- hTDP1 cells, no CPT, ATP luminescence, 48 h; 15% of 420,000 active; Potency, µM (top dose mostly 46.2 µM), for inactives: top-dose activity change, negative = growth inhibition, actives largely listed as inhibitors; note: potency is the fitted concentration of half-maximal effect; % is set by controls: 0 for no effect and ±100 for the full control effect; nearly all actives have a fitted effect of over 55% in size
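Camptothecin absent (DMSO only). Human TDP1-complemented DT40 knockout cells, 400 cells/well, 37 °C for minimum 48 hr; ATP measured via CellTiter-Glo, 30 min dark incubation, luminescence.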
IL-1B inflam inh: qHTS for Inhibitors of Inflammasome Signaling: IL-1-beta AlphaLISA Primary Screen | THP-1 LPS/ATP IL-1B secretion, AlphaLISA, 16 h; active compounds read low | 4.7% of 360,000 active | AID 743279, 2014 | activity change, % at 57.5 µM; in the data active = activity change below about -50%; inconclusive = mostly about -30% to -49%; note: % is set by controls: 0 for no effect and ±100 for the full control effect
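Secreted IL-1B measured by AlphaLISA bead assay after 16 h compound exposure of THP-1 cells; compounds (final up to 57.5 uM) added 1 h before LPS (250 ng/mL) and ATP (1.25 mM) stimulation; lower signal means less secretion.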
DRD3 agonist: qHTS of D3 Dopamine Receptor Agonist: qHTS. max activation, %. D(3) dopamine receptor (Homo sapiens), P35462. AID 652048, 2013. D3R DiscoveRx beta-arrestin cells, luminescence, 90 min. 0.58% of 410,000 active; in the data active = max activation above about 30%; note: 0% is about no effect
Target sequence (P35462 whole entry, looked up): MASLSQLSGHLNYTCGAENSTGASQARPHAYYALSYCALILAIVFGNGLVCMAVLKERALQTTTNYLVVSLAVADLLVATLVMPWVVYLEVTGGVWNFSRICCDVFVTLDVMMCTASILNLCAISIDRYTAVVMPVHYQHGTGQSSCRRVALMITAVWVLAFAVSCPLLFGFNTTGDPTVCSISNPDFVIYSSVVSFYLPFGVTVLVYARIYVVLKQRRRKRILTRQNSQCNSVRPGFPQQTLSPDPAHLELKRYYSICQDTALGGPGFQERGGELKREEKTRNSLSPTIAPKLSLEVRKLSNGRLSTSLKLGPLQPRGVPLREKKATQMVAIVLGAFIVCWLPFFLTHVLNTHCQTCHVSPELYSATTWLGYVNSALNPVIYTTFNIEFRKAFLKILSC
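Agonist mode: compounds and dopamine controls were applied to plated cells for 90 min at 37 degrees C after an overnight attachment at 1500 cells/well. Luminescent read-out followed 30 - 60 minutes at room temperature with DiscoveRx detection reagent.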
TDP1 cell CPT: qHTS for Inhibitors of human tyrosyl-DNA phosphodiesterase 1 (TDP1): qHTS in cells in presence of CPT; 12% of 420,000 active; AID 686979, 2013; Potency, µM (top dose mostly 46.2 µM), without a hit: at the top dose activity change, negative = growth inhibition, actives largely listed as inhibitors; chicken DT40 Tdp1-/-;hTDP1 cells + 20 nM CPT, ATP luminescence, 48 h; note: potency is the fitted concentration of half-maximal effect; % is set by controls: 0 for no effect and ±100 for the full control effect; nearly all actives have a fitted effect of over 55% in size
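Chicken DT40 Tdp1-/- cells stably complemented with human TDP1 were seeded at 400 cells/well in medium containing 20 nM camptothecin, exposed to pin-transferred compounds, and grown at 37 °C for at least 48 hr. Viability was read as ATP luminescence.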
D3 antag: qHTS of D3 Dopamine Receptor Antagonist: qHTS. D(3) dopamine receptor (Homo sapiens), P35462. D3R cells, DiscoveRx beta-arrestin luminescence, antagonist mode; active compounds read low. max response, negative = inhibition, %. 2.5% of 360,000 active. AID 652054, 2013; in the data active = max response below about -50%; inconclusive = no clear call, values can overlap the other calls; note: % is set by controls: 0 for no effect and ±100 for the full control effect
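Cells plated overnight at 1500 cells/well, then exposed to library compounds with dopamine controls for 90 minutes at 37 degrees C. DiscoveRx reagent added for 30–60 minutes at room temperature; luminescence read, quantitative HTS format.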
* marks the source's active call; other numbers are inactive results; ? = inconclusive; . = no result shown; [ ] = another dose, or the depositor's remark. Rows were chosen to be rich in hits. Some 21% of all compounds tested hit in one or more screens of this group. Unless noted, calls come from the whole dose curve; as a rule, active = well fitted inhibition curve with a large enough effect; inconclusive = small, poorly fitted or top-dose-only effect; inactive = flat fitted curve, though single readings scatter.

SMILES	ClpP mod	DT40 TDP1 no CPT	IL-1B inflam inh	DRD3 agonist	TDP1 cell CPT	D3 antag
CC(=O)O[C@H]1C[C@H]2CC[C@@H]3[C@H]4C[C@@H]([N+]5(C)CCCCC5)[C@@H](OC(C)=O)[C@]4(C)CC[C@@H]3[C@@]2(C)C[C@@H]1[N+]1(C)CCCCC1	.	-4%	.	.	2%	.
COc1ccc(C(=O)N2CCC3(CCCN(Cc4ccccc4)C3)CC2)cc1	.	-27%	.	.	-4%	.
Cc1ccc(S(=O)(=O)Nc2cccnc2)cc1	0%	29µM*	22	0	?	-11
COc1ccccc1C(=O)N1CCCC(c2nc(SCCN3CCOCC3)ncc2C)C1 (stereo not given)	.	?	.	.	-10%[9.04 µM]	.
COc1ccc(CCN(C(=O)c2snc(C(N)=O)c2N)C(C)C(=O)NC2CCCCC2)cc1OC (stereo not given)	.	?	-19	2	-19%	3
C=CCn1c(=O)/c(=C/c2ccc(O)cc2)s/c1=C(/C#N)c1nnc2n1CCCCC2	-1%	23µM*	?	-12	18µM*	-14
CN(CC(=O)Nc1cccc(F)c1)C(=O)Cc1n[nH]c(=O)c2ccccc12	-4%	0%	-3	4	?	4
Cc1ccc(S(=O)(=O)N(CC(=O)NCc2ccncc2)C2CCCCC2)cc1	0%	9.2µM*	8	6	12µM*	?
COc1cccc(C(=O)N2CCN(CCc3ccncc3)CC2)c1	-1%	-6%	.	-6	-21%	.
CCOc1ccc(CCNC(=O)c2[nH]c3cc(OC)ccc3c2Sc2ccccc2)cc1OCC	22µM*	-18%	.	2	?	.
COc1ccc(NS(=O)(=O)c2cc(NC(=O)CCSc3ccccc3)ccc2OC)cc1	-1%	?	-5	2	?	39
Cc1c(C)c(C)c(S(=O)(=O)N2CCNCC2)c(C)c1C	.	?	-6	1	?	0
COC(=O)c1ccc(COC(=O)C2CCN(S(=O)(=O)c3ccc(C)c(C)c3)CC2)o1	.	-14%	27	-6	0%	1
Cc1ccc(NC(=S)C2=C(O)c3sccc3N(C)S2(=O)=O)cc1	-1%	?	13	4	?	-88*
CCn1c(SCc2cccc(C(F)(F)F)c2)nnc1-c1ccco1	-2%	-11%	-1	10	-13%	-28
CN=c1scc(C)n1/N=C/c1ccc(O)c(O)c1O	-4%	18µM*	?	6	16µM*	-9
c1ccc2nc3[nH]cnc3nc2c1	22µM*	-11%	34	2	-1%	17
Cc1ccc(/C=c2/sc3n(c2=O)CCCN=3)o1	-5%	-18%	0	-3	?	2
Oc1c(Br)cc(Br)cc1/C=N/N1CCN(Cc2ccccc2)CC1	-20%	?	?	-28	?	-80*
CCn1c(C)c(P(c2ccccc2)c2ccccc2)[n+]2ccccc12	.	1.5µM*	-20	0	2.3µM*	11
Cc1cc(NCCCN2CCOCC2)n2nc(C)c(-c3ccc(F)cc3)c2n1	-2%	16µM*	-57*	6	?	-24
O=C(Nc1cccc(F)c1)N1CCC2(CC1)CCN(C(=O)c1csnn1)CC2	.	-24%	.	.	7%	.
CC1=C(C(=O)Nc2ccccc2)C(c2cccc(Cl)c2)n2nc(SCC(=O)c3ccc(C)cc3)nc2N1 (stereo not given)	-3%	-7%	.	-6	-1%	.
C/C(=N/NC(=O)c1cc(-c2ccccc2)nc2c(Cl)cccc12)c1cccnc1	-20%	-28%	-1	-49	10%	-29
CCOC(=O)c1sc(Nc2cccc(Cl)c2)nc1C	.	?	-87*	-10	-13%	1
SMILES	ClpP mod	DT40 TDP1 no CPT	IL-1B inflam inh	DRD3 agonist	TDP1 cell CPT	D3 antag
COc1ccc(-c2c(-c3ccc(O)cc3O)n[nH]c2C)cc1OC	-7%	18µM*	16	3	?	27
COc1cc(NS(=O)(=O)c2ccc3[nH]c4c(c3c2)CCCCCC4)cc(OC)c1	-16%	12µM*	.	0	?	.
Cc1cccc(-c2cccc(NC(=O)C3CCCN(C(=O)c4csc(C)n4)C3)c2)c1 (stereo not given)	0%	1.3µM*	?	1	1.5µM*	3
COc1ccc(Nc2nc3cc(-c4sccc4C)sc3c(=O)n2C)cc1OC	-8%	1µM*	-2	-2	1.3µM*	22
CCOC(=O)N=Nc1c(O)n(CC)c2ccccc12	2%	-6%	-9	-7	-23%	-27
Cc1cccc(C(c2sc3nc(-c4ccco4)nn3c2O)N2CCOCC2)c1 (stereo not given)	2%	-23%	.	4	0%	.
COc1ccc(CC(=O)Nc2ccccc2N2CCCC2)cc1	-2%	-13%	24	0	-30%	9
Cc1nn(-c2ccccc2)c(Cl)c1/C=N/NC(=O)OC(C)(C)C	-1%	16µM*	-23	2	?	26
COC(=O)c1cc(CNC(=O)c2ccncc2)cc(NC(=O)c2ccccc2Cl)c1	.	-10%	.	.	-4%[9.04 µM]	.
COc1ccc(CNCc2cn(-c3cccc(F)c3)nc2-c2ccc(C)o2)cc1	4%	16µM*	-87*	-11	?	-19
COC1=C[C@@H](C)C2CC3OC(=O)C[C@H]4C(C)=C(OC)C(=O)C([C@@]2(C)C1=O)[C@@]34C (stereo not given in full)	.	-2%[9.04 µM]	.	.	-12%[9.04 µM]	.
CCN(Cc1ccccc1)C(=O)c1ccc(C)c(S(=O)(=O)N2CCCCC2)c1	0%	16µM*	0	-6	?	-14
Cc1ccc(-n2nc(C)c3c(C)c(CCC(=O)NCc4ccccc4Cl)c(C)nc32)cc1C	-26%	?	.	1	-4%	.
O=C(c1cc(COc2ccc3ncccc3c2)on1)N1CCCCCC1	-4%	2.6µM*	-11	3	4.1µM*	20
CCN(CC)c1ccc(NC(=O)Cn2nc(C)n3cccc3c2=O)c(C)c1	0%	18µM*	.	-11	15µM*	.
C=C1c2cc3c(cc2NC(=S)N1Cc1ccccc1)OCO3	.	?	.	-2	16µM*	-7
COC1=C(Nc2ccc(OC)cc2)C(=O)c2ccccc2C1=O	9%	15µM*	?	1	29µM*	19
O=C(NCc1nnnn1-c1cccc(F)c1)c1ccc(S(=O)(=O)N2CCOCC2)cc1	-1%	-1%	-8	5	-14%	3
